Experimental data: the supplement of paper PMC6555819

What follows are sequences tested on PPARg:RXRa 270nM:90nM, anti-RXR (NR concentration 270 nM, RXRa partner concentration 90 nM) (assay: PBM binding z-score (relative to random genomic background probes); higher = stronger binding; sequences stand for … in GC…GCGATTGACAGCGTAGAATGAAGG).
Procedure, shortened: (§1)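 Custom Agilent 4×180K protein-binding microarrays carried double-stranded probes, each with a 34-nt variable region. These regions held direct-repeat seeds, single-nucleotide variants, half-site ablations and random human genomic background sequences. Ligand-free nuclear receptor dimers were incubated on the arrays for 1 h, antibodies against each partner (one per run) detected binding, and scanned fluorescence was regression-normalized. Binding z-scores take the random background probes as reference.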
TCTTGTAGATCAAGCAGGTTAATAAAGCCTGAGT was tested, and the PBM binding z-score was 0.922. CCAGACAGGTGAAAGGTACCTCAGTCTGGTACGC gave a PBM binding z-score of 4.94. For CGTCCAAGGGCATAGGAGGTCAGTGAAGACAGAT, the PBM binding z-score was 1.38. For CAAACTAGGTCACGATAGGTCAAAGTCGAATGAC, the PBM binding z-score was 7.74. With TCTCGGAGGACACCAAGGTCAGAGCTTTCCAGAG the PBM binding z-score was 1.65. Sequence TCATATAGGTAAAGGTGAAAGGCGAACGATATGA has a PBM binding z-score of 4.99. With CGAACGAGGGCATGAGTTGATCGCAAATGCCGAT the PBM binding z-score was 1.32. GCTCCTAGGTCAACTGATGGTCAGCTAAAGCTCG gave a PBM binding z-score of 3.46. AGTCAAAGTTCATCTAGCTAACGTAAGATATGCT showed a PBM binding z-score of 6.05. In the case of TTTCCAAGGTGAGCTGAGGTCGTTGATCCAACTC, the PBM binding z-score is reported as 1.07. For CCTAGCAGGCCAATCTGGGTTACTCAAGGCTTGA, the PBM binding z-score was 0.0942. With TCTGCTAGGTCAGTAGGTCAGCTAACGAGCTGCC the PBM binding z-score was 5. Work on CGTCCAAGGTCAAGGACAGTGAAAGAGACTCGAA yielded a PBM binding z-score of 5.16. CTCAAAAGGTCGTGCTCAGGTGAGTATACCAAAC showed a PBM binding z-score of 3.85. For ACTAGAAGGCCAAGTTTGGGTCACTCAAACAAAG, the PBM binding z-score was 0.723. With GCAGACAGGTGAGACGCAGGTAACTCAGGGTGGC the PBM binding z-score was -0.0915. ACTAGCAGGCCAAGGGTCAATCAAGATTAGTCCG showed a PBM binding z-score of 7.68. In the case of AGTGAAAGTTCATCTAGGTAACGTAAGATATGCT, the PBM binding z-score is reported as 5.5. CAAACTAGGTCACAGGAAGGTCAAAGTCCGCATG was tested, and the PBM binding z-score was 7.57. Work on CGTCCAACGTCAATGCTAGGTCAGTGAAAGCATT yielded a PBM binding z-score of -0.424. In the case of AATGCAGGGTCACTAGGCCAGAGTAGGTACGAAT, the PBM binding z-score is reported as 6.77. ACTGACAGGTGAGTGAAGGTAACTCAGCTGGACG showed a PBM binding z-score of 0.0745. ACTATTAGTCGACTTAGGGCAACCGATACGACGC showed a PBM binding z-score of 0.138. Sequence TCATATAGGTAAATGCTAAGTGAAAGTCCGATCT has a PBM binding z-score of 2.04. CCTCGGAGGACGACAGGAGGTCAGAGCTGCCAGA was tested, and the PBM binding z-score was 0.213. CCGACTGAGGCAAGGTTACCATAACGCACAGCCA gave a PBM binding z-score of 0.236. In the case of TTACCAAGGTGAAAGGTCGTCGATGCACGCCTTG, the PBM binding z-score is reported as 8.47. For CGAACTAAGTCAAGGACAGTGAATCTCCGCACGC, the PBM binding z-score was -0.132. CGTCTAAGGTCAGAGAGGTCAGTGAATGCCGAGT was tested, and the PBM binding z-score was 5.03. TGAATGAGGTGATAAGATCAGGGAACGTTGCAAA showed a PBM binding z-score of 1.24. Sequence CCTAGCAGGCCAGGGTCACTGAAGCATTTCGCTT has a PBM binding z-score of 1.95. In the case of TTATATAGGTAAACAGGTGAAAGTCCGTAAGTTA, the PBM binding z-score is reported as 4.75. In the case of TAGCCTAGGTCCGATCGGGCCAGTATACGCTATA, the PBM binding z-score is reported as -1.28. With AGAACGAGGGCAGGCTGAGTTGATAGCAGAGTAG the PBM binding z-score was 0.432. GCTTACGGGTCAAAGATTATAGCATGAATAGAAT showed a PBM binding z-score of 6.09. For TCTAGCAGGCCACAGGGTCACTCAAGAGGTACGG, the PBM binding z-score was 3.02. Work on TAGCCTAGGTCACTGGGCCAGTATAGTACGCATC yielded a PBM binding z-score of 4.62. Sequence TTACCAAGATGAAGGTCGTTGATCCCTCTGTAGA has a PBM binding z-score of 1.7. For GATATAGGGTCAAGGCCAGAGTACGCGTATTGAT, the PBM binding z-score was 6.2. Sequence GCGAATGGGGCAAAGCAGGTTACCATAAGGTTGG has a PBM binding z-score of 0.187.

The sequences below were run on PPARg:RXRa 30nM:10nM, anti-RXR (NR concentration 30 nM, RXRa partner concentration 10 nM) in the same assay as above.
Procedure, shortened: as §1
TCTTGTAGATCAAGCAGGTTAATAAAGCCTGAGT gave a PBM binding z-score of 2.43. For CCAGACAGGTGAAAGGTACCTCAGTCTGGTACGC, the PBM binding z-score was 2.26. Work on CGTCCAAGGGCATAGGAGGTCAGTGAAGACAGAT yielded a PBM binding z-score of -0.000502. CAAACTAGGTCACGATAGGTCAAAGTCGAATGAC gave a PBM binding z-score of 6.05. TCTCGGAGGACACCAAGGTCAGAGCTTTCCAGAG showed a PBM binding z-score of 2.01. TCATATAGGTAAAGGTGAAAGGCGAACGATATGA was tested, and the PBM binding z-score was 4.35. CGAACGAGGGCATGAGTTGATCGCAAATGCCGAT gave a PBM binding z-score of 0.129. For GCTCCTAGGTCAACTGATGGTCAGCTAAAGCTCG, the PBM binding z-score was 1.21. AGTCAAAGTTCATCTAGCTAACGTAAGATATGCT showed a PBM binding z-score of 3.68. TTTCCAAGGTGAGCTGAGGTCGTTGATCCAACTC gave a PBM binding z-score of 0.576. With CCTAGCAGGCCAATCTGGGTTACTCAAGGCTTGA the PBM binding z-score was -1.01. With TCTGCTAGGTCAGTAGGTCAGCTAACGAGCTGCC the PBM binding z-score was 2.51. CGTCCAAGGTCAAGGACAGTGAAAGAGACTCGAA was tested, and the PBM binding z-score was 1.84. In the case of CTCAAAAGGTCGTGCTCAGGTGAGTATACCAAAC, the PBM binding z-score is reported as 0.896. Sequence ACTAGAAGGCCAAGTTTGGGTCACTCAAACAAAG has a PBM binding z-score of -0.386. For GCAGACAGGTGAGACGCAGGTAACTCAGGGTGGC, the PBM binding z-score was -0.758. Sequence ACTAGCAGGCCAAGGGTCAATCAAGATTAGTCCG has a PBM binding z-score of 6.29. For AGTGAAAGTTCATCTAGGTAACGTAAGATATGCT, the PBM binding z-score was 2.65. CAAACTAGGTCACAGGAAGGTCAAAGTCCGCATG was tested, and the PBM binding z-score was 5.77. Work on CGTCCAACGTCAATGCTAGGTCAGTGAAAGCATT yielded a PBM binding z-score of -0.443. AATGCAGGGTCACTAGGCCAGAGTAGGTACGAAT showed a PBM binding z-score of 3.41. For ACTGACAGGTGAGTGAAGGTAACTCAGCTGGACG, the PBM binding z-score was -0.305. ACTATTAGTCGACTTAGGGCAACCGATACGACGC showed a PBM binding z-score of 0.0617. TCATATAGGTAAATGCTAAGTGAAAGTCCGATCT was tested, and the PBM binding z-score was 3.9. Sequence CCTCGGAGGACGACAGGAGGTCAGAGCTGCCAGA has a PBM binding z-score of -0.596. Work on CCGACTGAGGCAAGGTTACCATAACGCACAGCCA yielded a PBM binding z-score of -0.466. TTACCAAGGTGAAAGGTCGTCGATGCACGCCTTG gave a PBM binding z-score of 7.23. Sequence CGAACTAAGTCAAGGACAGTGAATCTCCGCACGC has a PBM binding z-score of -0.287. In the case of CGTCTAAGGTCAGAGAGGTCAGTGAATGCCGAGT, the PBM binding z-score is reported as 1.38. Sequence TGAATGAGGTGATAAGATCAGGGAACGTTGCAAA has a PBM binding z-score of 0.758. For CCTAGCAGGCCAGGGTCACTGAAGCATTTCGCTT, the PBM binding z-score was -0.0383. TTATATAGGTAAACAGGTGAAAGTCCGTAAGTTA was tested, and the PBM binding z-score was 2.93. For TAGCCTAGGTCCGATCGGGCCAGTATACGCTATA, the PBM binding z-score was -1.09. In the case of AGAACGAGGGCAGGCTGAGTTGATAGCAGAGTAG, the PBM binding z-score is reported as -0.189. GCTTACGGGTCAAAGATTATAGCATGAATAGAAT showed a PBM binding z-score of 3.92. TCTAGCAGGCCACAGGGTCACTCAAGAGGTACGG showed a PBM binding z-score of 2.18. TAGCCTAGGTCACTGGGCCAGTATAGTACGCATC showed a PBM binding z-score of 1.68. Sequence TTACCAAGATGAAGGTCGTTGATCCCTCTGTAGA has a PBM binding z-score of 1.5. In the case of GATATAGGGTCAAGGCCAGAGTACGCGTATTGAT, the PBM binding z-score is reported as 3.04. With GCGAATGGGGCAAAGCAGGTTACCATAAGGTTGG the PBM binding z-score was -0.478.
